Source: PubChem BioAssay (EPA / NIEHS)
Some compounds were tested as several samples or in several runs, with calls that do not always agree. The source made the active and inactive calls. The calls were made as follows: active = hit-call score of the fitted dose curve at least 0.9, where 1 is the maximum; inactive = score below 0.9.

Experiments:
Settings in all cases: primary human HUVEC with PBMC; actives raise or lower the signal
[1] = read-out: Monocyte Chemoattractant Protein-1 (MCP1), CCL2 (gene 6347); assay: BSK_LPS_MCP1: BioMAP Diversity Plus: LPS Assay for Monocyte Chemoattractant Protein-1 (MCP1) Biomarker Activity (AID 2283081);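 as to AC50: secreted MCP-1 protein quantified by ELISA in culture supernatant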
Method in brief: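 Human endothelial–PBMC co-cultures were dosed with chemical, then LPS-driven MCP-1 levels were quantified by ELISA at 24 h. Activity in either direction was fitted versus DMSO negative control.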

[2] = BSK_LPS_PGE2: BioMAP Diversity Plus: LPS Assay for Prostaglandin E2 (PGE2) Biomarker Activity (AID 2283082);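 as to AC50: secreted prostaglandin E2 measured by ELISA in LPS-stimulated co-culture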
Method in brief: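 Compounds were added to the LPS co-culture of endothelium and PBMC, and PGE2 was measured by ELISA after 24 h. Responses in either direction were fitted with DMSO as baseline.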

[3] = read-out: Macrophage colony-stimulating factor (MCSF), CSF1 (gene 1435); assay: BSK_LPS_MCSF: BioMAP Diversity Plus: LPS Assay for Macrophage colony-stimulating factor (MCSF) Biomarker Activity (AID 2283083)
Method in brief: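 ELISA readout of M-CSF after 24 h compound exposure in a human endothelial/PBMC co-culture. Activity, in either direction, is fitted relative to DMSO vehicle.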

[4] = read-out: Tissue Factor, F3 (gene 2152); assay: BSK_LPS_TissueFactor: BioMAP Diversity Plus: LPS Assay for Tissue Factor Biomarker Activity (AID 2283084)
Method in brief: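 ELISA signal for cell-surface Tissue Factor (CD142) was read 24 h after compound dosing of an LPS-stimulated human endothelial–PBMC primary co-culture. Gain or loss of signal was scored relative to DMSO.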

[5] = read-out: Vascular cell adhesion molecule 1 (VCAM1), VCAM1 (gene 7412); assay: BSK_LPS_VCAM1: BioMAP Diversity Plus: LPS Assay for Vascular cell adhesion molecule 1 (VCAM1) Biomarker Activity (AID 2283086)
Method in brief: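 Cells are dosed in an LPS-stimulated endothelial/mononuclear co-culture and, after 24 h, VCAM-1 is quantified by ELISA. Activity in either direction is fitted relative to the DMSO negative control.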

CD38, CD38 (gene 952) = assay: BSK_SAg_CD38: BioMAP Diversity Plus: SAg Assay for CD38 Biomarker Activity (AID 2283087)
Method in brief: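 CD38 quantified by ELISA (fluorescence) in a superantigen-activated endothelial cell–PBMC co-culture at 24 h post-dose. Activity fitted in both directions relative to DMSO; parallel SRB and Alamar Blue cytotoxicity read-outs.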

CD40, CD40 (gene 958) = assay: BSK_SAg_CD40: BioMAP Diversity Plus: SAg Assay for CD40 Biomarker Activity (AID 2283088)
Method in brief: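 Compounds were dosed onto a human primary endothelial–PBMC co-culture, and after 24 h CD40 was quantified by ELISA using a fluorescence signal. Activity in either direction was fitted relative to DMSO.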

CD69, CD69 (gene 969) = assay: BSK_SAg_CD69: BioMAP Diversity Plus: SAg Assay for CD69 Biomarker Activity (AID 2283089);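 as to AC50: cell surface CD69 protein quantified by ELISA with fluorescence detection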
Method in brief: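 Values derive from bidirectional fitting relative to DMSO vehicle. Cells: umbilical vein endothelium plus peripheral blood mononuclear cells, treated 24 h before fluorescent ELISA for CD69.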

[6] = read-out: Monocyte Chemoattractant Protein-1 (MCP1), CCL2 (gene 6347); assay: BSK_SAg_MCP1: BioMAP Diversity Plus: SAg Assay for Monocyte Chemoattractant Protein-1 (MCP1) Biomarker Activity (AID 2283090)
Method in brief: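 Values derive from bidirectional fitting of ELISA-measured MCP1 against DMSO controls. Readings were taken 24 h after dosing human vascular endothelial cells co-cultured with peripheral blood mononuclear cells under superantigen stimulation.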

[7] = read-out: Tumor necrosis factor (Homo sapiens) (UniProt P01375); assay: BSK_LPS_TNFa: BioMAP Diversity Plus: LPS Assay for Tumour Necrosis Factor alpha (TNFa) Biomarker Activity (AID 2283085);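 as to AC50: TNFa protein level quantified by ELISA in the co-culture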
Method in brief: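 Cells (umbilical vein endothelium plus peripheral blood mononuclear cells) were dosed with chemical, incubated 24 h, then TNFa was quantified by ELISA; values derive from bidirectional fitting with DMSO as baseline.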

Measured: AC50

Sequence of Tumor necrosis factor (Homo sapiens) (P01375 whole entry, looked up): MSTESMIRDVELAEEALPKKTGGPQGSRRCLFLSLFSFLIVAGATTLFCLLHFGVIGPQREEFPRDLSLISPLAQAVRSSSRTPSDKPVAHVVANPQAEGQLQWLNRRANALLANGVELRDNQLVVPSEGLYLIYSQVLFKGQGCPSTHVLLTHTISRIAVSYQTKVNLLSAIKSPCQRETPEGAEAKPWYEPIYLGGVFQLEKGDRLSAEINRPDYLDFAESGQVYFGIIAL

ClC1C(Cl)C(Cl)C(Cl)C(Cl)C1Cl (stereo unspecified)
inactive: [1] | [2] | [3] | [4] | [5] | CD38, CD38 (gene 952) | CD40, CD40 (gene 958) | CD69, CD69 (gene 969) | [6]
active: [5] 31.3 µM

O=C(NC(=O)c1c(F)cccc1F)Nc1ccc(OC(F)(F)C(F)OC(F)(F)F)c(Cl)c1 (stereo unspecified)
active: CD38, CD38 (gene 952) 16.3 µM | [6] 32.2 µM
inactive: all other assays above

CC1(C)C(C=C(Cl)Cl)C1C(=O)OC(C#N)c1ccc(F)c(Oc2ccccc2)c1 (stereo unspecified)
active: [2] 5.22 µM | [6] 7.41 µM
inactive: all other assays above

Cc1cc(C)nc(NC(=O)NS(=O)(=O)c2ccccc2C(=O)OC2COC2)n1
active: [3] 0.331 µM
inactive: all other assays above

O=S(=O)(O)C(F)(F)C(F)(F)C(F)(F)C(F)(F)C(F)(F)C(F)(F)C(F)(F)C(F)(F)F
inactive: [1] | [2] | [3] | [4] | [5] | CD38, CD38 (gene 952) | CD40, CD40 (gene 958) | CD69, CD69 (gene 969) | [6]
active: CD40, CD40 (gene 958) 20 µM

O=[N+]([O-])c1c(Cl)c(Cl)c(Cl)c(Cl)c1Cl
active: [3] 22.4 µM | [7] 25.9 µM | [5] 25.5 µM
inactive: all other assays above

CNC(=O)/C=C(\C)OP(=O)(OC)OC
not listed: [7]
inactive: all other assays above

CC(C)N(C(=O)COc1nnc(C(F)(F)F)s1)c1ccc(F)cc1
active: [7] 12.6 µM
inactive: all other assays above

O=C(O)CCCOc1ccc(Cl)cc1Cl
active: [2] 15.2 µM
inactive: all other assays above

CCC(C)Nc1c([N+](=O)[O-])cc(C(C)(C)C)cc1[N+](=O)[O-] (stereo unspecified)
active: [3] 11.1 µM | [5] 22.8 µM | CD38, CD38 (gene 952) 16.6 µM | CD40, CD40 (gene 958) 30.7 µM | CD69, CD69 (gene 969) 15.6 µM
inactive: [1] | [2] | [4] | [6]

N#Cc1c(Cl)c(Cl)c(Cl)c(C#N)c1Cl
active: [1] 1.16 µM | [2] 0.148 µM | [3] 0.924 µM | [4] 0.332 µM | [5] 0.773 µM | CD38, CD38 (gene 952) 0.953 µM | CD40, CD40 (gene 958) 0.459 µM | CD69, CD69 (gene 969) 1.35 µM | [6] 1.68 µM

O=C(O)COc1ccc(Cl)cc1Cl
not listed: [7]
inactive: all other assays above

O=S1OCC2C(CO1)C1(Cl)C(Cl)=C(Cl)C2(Cl)C1(Cl)Cl (stereo unspecified)
inactive: [2]
active: [1] 34.9 µM | [3] 30.2 µM | [4] 31.2 µM | [7] 32.2 µM | [5] 18.3 µM | CD38, CD38 (gene 952) 28.3 µM | CD40, CD40 (gene 958) 16.3 µM | CD69, CD69 (gene 969) 26.9 µM | [6] 35.5 µM

O=C1c2ccccc2C(=O)N1SC(Cl)(Cl)Cl
active: [7] 32 µM
inactive: all other assays above

CN1CSC(=S)N(C)C1
active: [1] 11.9 µM | [2] 3.85 µM | [3] 10.8 µM | [4] 13.7 µM | [7] 8.45 µM | [5] 18.3 µM | CD38, CD38 (gene 952) 23.3 µM | CD40, CD40 (gene 958) 20 µM | CD69, CD69 (gene 969) 20 µM | [6] 15 µM

CCOc1nc(NC)nc(NC(=O)NS(=O)(=O)c2ccccc2C(=O)OC)n1
inactive: all assays above

CC(C)OC(=O)Nc1cccc(Cl)c1
active: [2] 6.13 µM
inactive: all other assays above
